Inconclusive results are not listed. The source made the active and inactive calls. Unless noted, calls follow the shape of the dose curve; as a rule, active = well fitted curve in the direction sought with a large enough effect in the repeat runs; inconclusive = weak or mixed curves; inactive = no such curve, though single readings can be large; an effect the other way counts as inactive or inconclusive.
Experiments:
[1] = target: Peroxisome proliferator-activated receptor delta (Homo sapiens) (UniProt Q03181); test: qHTS assay to identify small molecule agonists of the peroxisome proliferator-activated receptor delta (PPARd) signaling pathway (AID 743212; calls by dose curve; also: % is scaled to controls: 0 for no effect and ±100 for the full control effect)
Summary of the method: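 HEK293H UAS-bla reporter cells, human PPARd system; compounds delivered in DMSO after 5 h plating, then at 37 C. Beta-lactamase FRET read, 2 h RT substrate step.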

[2] = qHTS assay to identify small molecule antagonists of the peroxisome proliferator-activated receptor delta (PPARd) signaling pathway - cell viability counter screen (AID 743213); also: % is scaled to controls: 0 for no effect and ±100 for the full control effect; nearly all actives have a fitted effect of over 50% in size
Summary of the method: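 Same-well viability: cells pre-incubated 5 h, dosed with compound plus 300 nM L165041, kept 17 h at 37 C, FRET substrate 2 h RT, then CellTiter-Glo 30 min RT and luminescence.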

[3] = qHTS assay to identify small molecule agonists of the farnesoid-X-receptor (FXR) signaling pathway - cell viability counter screen (AID 743218); also: % is scaled to controls: 0 for no effect and ±100 for the full control effect; nearly all actives have a fitted effect of over 45% in size
Summary of the method: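 HEK 293T FXR-bla cells; 5 h pre-incubation, 16 h compound exposure at 37 C; LiveBLAzer substrate 2 h RT, then CellTiter-Glo 30 min RT, luminescence.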

[4] = qHTS assay to identify small molecule antagonists of the farnesoid-X-receptor (FXR) signaling pathway - cell viability counter screen (AID 743221; active = well fitted cell-killing curve with a large enough effect in the repeat runs, not every such curve was filed as active; also: % is scaled to controls: 0 for no effect and ±100 for the full control effect; nearly all actives have a fitted effect of over 50% in size)
Summary of the method: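 GeneBLAzer FXR-UAS-bla HEK 293T cells, compound plus chenodeoxycholic acid (50 uM final), 16 h at 37 C. CellTiter-Glo added to the same wells after the beta-lactamase read; luminescence read after 30 min at room temperature as viability.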

[5] = target: Vitamin D3 receptor (Homo sapiens) (UniProt P11473); test: qHTS assay to identify small molecule agonists of the vitamin D receptor (VDR) signaling pathway (AID 743222; calls by dose curve; also: % is scaled to controls: 0 for no effect and ±100 for the full control effect)
Summary of the method: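 VDR-bla cells, 2,000/well; 4 h preincubation 37C; cpd (DMSO) 16 h; LiveBLAzer B/G substrate 2 h RT; fluorescence intensity read.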

[6] = target: Vitamin D3 receptor (Homo sapiens) (UniProt P11473); test: qHTS assay to identify small molecule antagonists of the vitamin D receptor (VDR) signaling pathway (AID 743223; active = well fitted inhibition curve with a large enough effect in the signal ratio in the repeat runs, not every such curve was filed as active; the % refers to the signal ratio; also: % is scaled to controls: 0 for no effect and ±100 for the full control effect)
Summary of the method: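 VDR-bla cells were treated with compound plus 3 nM final 1alpha,25-dihydroxyvitamin D3 for 16 h at 37C. Beta-lactamase reporter read by B/G FRET substrate fluorescence after 2 h at room temperature. qHTS format.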

[7] = qHTS assay to identify small molecule agonists of the vitamin D receptor (VDR) signaling pathway - cell viability counter screen (AID 743224); also: series mostly up to about 63 µM; % is scaled to controls: 0 for no effect and ±100 for the full control effect; nearly all actives have a fitted effect of over 50% in size
Summary of the method: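 Luminescence from CellTiter-Glo, read after 30 min at room temperature, reports viability of VDR-bla cells treated with compounds for 16 h at 37C in the wells used for the beta-lactamase FRET read.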

[8] = qHTS assay to identify small molecule antagonists of the vitamin D receptor (VDR) signaling pathway - cell viability counter screen (AID 743225); also: % is scaled to controls: 0 for no effect and ±100 for the full control effect; nearly all actives have a fitted effect of over 50% in size
Summary of the method: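 VDR-UAS-bla HEK 293T cells were plated and incubated 4 h at 37C, then dosed with compound plus 3 nM (final) 1-alpha,25-dihydroxyvitamin D3 for 16 h. After the 2 h beta-lactamase read, viability in the same wells was read as CellTiter-Glo luminescence after 30 min at room temperature.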

[9] = qHTS assay to identify small molecule agonists of the NFkB signaling pathway (AID 1159509; active = well fitted curve in the direction sought with a large enough effect in the signal ratio in the repeat runs, not every such curve was filed as active; the % refers to the signal ratio; also: series mostly up to about 61 µM; % is scaled to controls: 0 for no effect and ±100 for the full control effect)
Summary of the method: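 After overnight attachment, reporter cells received test compounds, DMSO or positive controls and were incubated 5 hr at 37 C. FRET substrate was then added for 1.5 hr at room temperature before dual-emission fluorescence reading.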

[10] = qHTS assay to identify small molecule agonists of the NFkB signaling pathway - cell viability counter screen (AID 1159515; calls by dose curve; also: series mostly up to about 61 µM; % is scaled to controls: 0 for no effect and ±100 for the full control effect; nearly all actives have a fitted effect of over 55% in size)
Summary of the method: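 Luminescence from CellTiter-Glo (30 min, room temperature) gives viability, measured in the same wells as the beta-lactamase reporter read. Cells were NFkB-bla ME-180, 2,000 per well, treated 5 hr with compounds.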

[11] = qHTS assay to identify small molecule agonists of the endoplasmic reticulum stress response signaling pathway - cell viability counter screen (AID 1159517; calls by dose curve)
Summary of the method: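 Cells, HeLa ESRE-bla; density, 1,500/well; dosing, 5 hr at 37 C, 5% CO2; readout, CellTiter-Glo luminescence after 30 min RT.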

[12] = qHTS assay to identify small molecule antagonists of the retinoid-related orphan receptor gamma (ROR-gamma) signaling pathway - cell viability counter screen (AID 1159520)
Summary of the method: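 Cytotoxicity was read from cellular ATP (CellTiter-Glo luminescence) after 16 hr at 37 C with 1 uM doxycycline induction. The inducer was added 2 hr after compound transfer to Tet-on ROR gamma CHO cells.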

[13] = target: Nuclear receptor ROR-gamma (Homo sapiens) (UniProt P51449); test: qHTS assay to identify small molecule antagonists of the retinoid-related orphan receptor gamma (ROR-gamma) signaling pathway (AID 1159521)
Summary of the method: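 Tet-on ROR-gamma CHO cells with ROR response element-luciferase reporter; compounds added 2 hr before 1 uM doxycycline induction, then 16 hr at 37 C. Antagonism scored as decreased ONE-Glo luminescence.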

[14] = qHTS assay to identify small molecule agonists of the AP-1 signaling pathway - cell viability counter screen (AID 1159525; calls by dose curve; also: nearly all actives have a fitted effect of over 55% in size)
Summary of the method: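 Luminescent ATP readout (Cell Titer Glo, 30 min RT), normalised to DMSO and tetra n-octyl ammonium bromide controls. Cells were ME-180 AP-1-bla in 0.5% dialyzed FBS Opti-MEM, with a 5 h, 37 °C compound exposure.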

[15] = qHTS assay to identify small molecule agonists of the AP-1 signaling pathway (AID 1159526; calls by dose curve; also: % is scaled to controls: 0 for no effect and ±100 for the full control effect)
[16] = qHTS assay to identify small molecule agonists of the peroxisome proliferator-activated receptor delta (PPARd) signaling pathway - cell viability counter screen (AID 743211); also: % is scaled to controls: 0 for no effect and ±100 for the full control effect; nearly all actives have a fitted effect of over 55% in size
Summary of the method: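 PPARd-bla HEK293H cells (3000/well) were pre-incubated 5 h at 37 C, then exposed to compound for 17 h at 37 C. After 2 h with LiveBLAzer substrate, CellTiter-Glo was added to the same wells; luminescence read after 30 min at room temperature.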

[17] = target: Peroxisome proliferator-activated receptor delta (Homo sapiens) (UniProt Q03181); test: qHTS assay to identify small molecule antagonists of the peroxisome proliferator-activated receptor delta (PPARd) signaling pathway (AID 743215; active = well fitted inhibition curve with a large enough effect in the signal ratio in the repeat runs, not every such curve was filed as active; the % refers to the signal ratio)
Summary of the method: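 Read-out is beta-lactamase FRET fluorescence, measured 2 h after substrate addition at room temperature. Beforehand, UAS-bla HEK293H cells carrying the PPARd reporter were exposed to compounds with L165041 at 300 nM final for 17 h at 37 C.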

[18] = target: Bile acid receptor (Homo sapiens) (UniProt Q96RI1); test: qHTS assay to identify small molecule antagonists of the farnesoid-X-receptor (FXR) signaling pathway (AID 743217; active = well fitted inhibition curve with a large enough effect in the signal ratio in the repeat runs, not every such curve was filed as active; the % refers to the signal ratio; also: % is scaled to controls: 0 for no effect and ±100 for the full control effect)
Summary of the method: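 HEK 293T FXR-UAS-bla, 5000 cells/well; compound + CDCA 50 uM final; 16 h, 37 °C; B/G FRET substrate 2 h RT; fluorescence.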

[19] = target: Bile acid receptor (Homo sapiens) (UniProt Q96RI1); test: qHTS assay to identify small molecule agonists of the farnesoid-X-receptor (FXR) signaling pathway (AID 743220; active = well fitted activation curve with a large enough effect in the signal ratio in the repeat runs, not every such curve was filed as active; the % refers to the signal ratio; also: % is scaled to controls: 0 for no effect and ±100 for the full control effect)
Summary of the method: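 Beta-lactamase reporter under UAS control in GeneBLAzer FXR HEK 293T cells (5000/well) measured with LiveBLAzer FRET substrate after 2 h at room temperature. Compound exposure lasted 16 h at 37C.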

[20] = qHTS assay to identify small molecule agonists of the endoplasmic reticulum stress response signaling pathway (AID 1159516; active = well fitted activation curve with a large enough effect in the signal ratio in the repeat runs, not every such curve was filed as active; the % refers to the signal ratio; also: % is scaled to controls: 0 for no effect and ±100 for the full control effect)
Summary of the method: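 Read-out is beta-lactamase cleavage of a FRET substrate (405 nm excitation; 460 and 530 nm emissions) in ESRE-bla HeLa cells after a 5 hr compound exposure at 37 C. Substrate incubation ran 2 hr at room temperature.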

Sequence of Peroxisome proliferator-activated receptor delta (Homo sapiens) (Q03181 whole entry, looked up): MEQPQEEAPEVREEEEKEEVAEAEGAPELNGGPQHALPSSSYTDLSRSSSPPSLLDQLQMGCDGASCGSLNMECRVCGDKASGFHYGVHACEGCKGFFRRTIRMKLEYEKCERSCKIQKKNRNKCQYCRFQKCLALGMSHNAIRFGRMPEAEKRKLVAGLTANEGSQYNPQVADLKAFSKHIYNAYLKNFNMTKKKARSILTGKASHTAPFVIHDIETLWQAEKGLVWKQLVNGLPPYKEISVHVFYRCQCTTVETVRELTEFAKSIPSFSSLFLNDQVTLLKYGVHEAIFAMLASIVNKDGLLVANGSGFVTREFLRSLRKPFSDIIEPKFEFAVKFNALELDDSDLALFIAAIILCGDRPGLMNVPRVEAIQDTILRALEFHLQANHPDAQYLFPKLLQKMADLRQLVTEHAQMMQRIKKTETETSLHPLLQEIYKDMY
Sequence of Vitamin D3 receptor (Homo sapiens) (P11473 whole entry, looked up): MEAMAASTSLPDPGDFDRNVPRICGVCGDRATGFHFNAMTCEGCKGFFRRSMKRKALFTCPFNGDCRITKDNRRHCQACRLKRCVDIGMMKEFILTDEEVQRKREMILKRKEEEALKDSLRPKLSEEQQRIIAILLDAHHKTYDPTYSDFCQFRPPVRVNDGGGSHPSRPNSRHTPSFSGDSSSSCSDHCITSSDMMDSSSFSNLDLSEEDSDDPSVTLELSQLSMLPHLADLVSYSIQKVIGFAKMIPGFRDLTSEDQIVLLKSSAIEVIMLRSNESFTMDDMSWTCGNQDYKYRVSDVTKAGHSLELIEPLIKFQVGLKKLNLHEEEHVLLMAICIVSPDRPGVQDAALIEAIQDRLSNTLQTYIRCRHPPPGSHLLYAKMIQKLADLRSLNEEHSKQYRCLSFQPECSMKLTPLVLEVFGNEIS
Sequence of Bile acid receptor (Homo sapiens) (Q96RI1 whole entry, looked up): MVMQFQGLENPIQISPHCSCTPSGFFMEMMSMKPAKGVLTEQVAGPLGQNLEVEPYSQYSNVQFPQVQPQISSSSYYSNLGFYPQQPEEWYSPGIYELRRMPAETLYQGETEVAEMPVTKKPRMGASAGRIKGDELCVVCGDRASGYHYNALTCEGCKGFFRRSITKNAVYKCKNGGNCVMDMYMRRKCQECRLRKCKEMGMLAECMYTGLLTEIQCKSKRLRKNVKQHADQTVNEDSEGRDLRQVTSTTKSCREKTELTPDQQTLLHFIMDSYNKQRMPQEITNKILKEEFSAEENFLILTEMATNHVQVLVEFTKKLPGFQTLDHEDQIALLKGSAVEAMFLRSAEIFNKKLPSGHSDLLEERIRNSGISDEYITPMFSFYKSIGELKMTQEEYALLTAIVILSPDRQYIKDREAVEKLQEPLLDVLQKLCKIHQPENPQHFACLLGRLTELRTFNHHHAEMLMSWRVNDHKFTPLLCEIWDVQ

CC(CO)(CO)CO
inactive: outcome [1] | outcome [2] | outcome [3] | outcome [4] | outcome [5] | outcome [6] | outcome [7] | outcome [8] | outcome [9] | outcome [10] | outcome [11] | outcome [12] | outcome [13] | outcome [14] | outcome [15]

N#CCC(=O)NN
inactive: outcome [16] | outcome [1] | outcome [2] | outcome [17] | outcome [3] | outcome [4] | outcome [5] | outcome [8] | outcome [9] | outcome [10] | outcome [11] | outcome [12] | outcome [13] | outcome [14] | outcome [15]

Cc1c(N)cccc1Cl
inactive: outcome [1] | outcome [2] | outcome [17] | outcome [18] | outcome [3] | outcome [19] | outcome [4] | outcome [6] | outcome [7] | outcome [8] | outcome [9] | outcome [10] | outcome [11] | outcome [12] | outcome [13] | outcome [14] | outcome [15]

N#Cc1cscn1
inactive: outcome [16] | outcome [2] | outcome [18] | outcome [3] | outcome [19] | outcome [4] | outcome [7] | outcome [8] | outcome [9] | outcome [10] | outcome [11] | outcome [12] | outcome [13] | outcome [14] | outcome [15]

CC(C)OC(=O)OCOP(=O)(CO[C@H](C)Cn1cnc2c(N)ncnc21)OCOC(=O)OC(C)C
inactive: outcome [16] | outcome [1] | outcome [2] | outcome [17] | outcome [3] | outcome [4] | outcome [5] | outcome [6] | outcome [7] | outcome [8] | outcome [9] | outcome [10] | outcome [11] | outcome [12] | outcome [13] | outcome [14] | outcome [15]

Fc1ccccc1
inactive: outcome [16] | outcome [1] | outcome [3] | outcome [4] | outcome [5] | outcome [7] | outcome [8] | outcome [9] | outcome [10] | outcome [11] | outcome [12] | outcome [13] | outcome [14] | outcome [15]

C=CC(=O)OCC1CCCO1 (stereo not drawn)
inactive: outcome [16] | outcome [1] | outcome [2] | outcome [17] | outcome [18] | outcome [3] | outcome [19] | outcome [4] | outcome [7] | outcome [8] | outcome [9] | outcome [10] | outcome [11] | outcome [12] | outcome [13] | outcome [14] | outcome [15]

O=Cc1ccccc1Cl
inactive: outcome [16] | outcome [2] | outcome [18] | outcome [3] | outcome [19] | outcome [4] | outcome [5] | outcome [6] | outcome [7] | outcome [8] | outcome [9] | outcome [10] | outcome [11] | outcome [12] | outcome [13] | outcome [14] | outcome [15]

CC1(C)Cc2cccc(N)c2O1
inactive: outcome [16] | outcome [1] | outcome [2] | outcome [17] | outcome [18] | outcome [19] | outcome [4] | outcome [5] | outcome [6] | outcome [8] | outcome [9] | outcome [10] | outcome [11] | outcome [12] | outcome [13] | outcome [14] | outcome [15]

C=C(C)[C@@H]1CC=C(C)CC1
inactive: outcome [16] | outcome [2] | outcome [3] | outcome [4] | outcome [7] | outcome [8] | outcome [10] | outcome [20] | outcome [11] | outcome [12] | outcome [14] | outcome [15]

CCCC(=O)OCCC(C)CCC=C(C)C (stereo not drawn)
inactive: outcome [1] | outcome [2] | outcome [17] | outcome [3] | outcome [7] | outcome [9] | outcome [10] | outcome [11] | outcome [12] | outcome [13] | outcome [14] | outcome [15]

O=C(O)CCCCCC(=O)O
inactive: outcome [16] | outcome [1] | outcome [2] | outcome [17] | outcome [3] | outcome [4] | outcome [5] | outcome [6] | outcome [7] | outcome [8] | outcome [9] | outcome [10] | outcome [11] | outcome [12] | outcome [13] | outcome [14] | outcome [15]

CCN1CCCC1CN (stereo not drawn)
inactive: outcome [16] | outcome [1] | outcome [2] | outcome [17] | outcome [4] | outcome [5] | outcome [6] | outcome [7] | outcome [8] | outcome [9] | outcome [10] | outcome [11] | outcome [12] | outcome [13] | outcome [14] | outcome [15]

CCCCCCCCCCCCCBr
inactive: outcome [16] | outcome [1] | outcome [2] | outcome [17] | outcome [18] | outcome [3] | outcome [19] | outcome [4] | outcome [7] | outcome [9] | outcome [10] | outcome [11] | outcome [12] | outcome [13] | outcome [14] | outcome [15]

CCCCCCCCCOC(=O)CCCCC(=O)OCCCCCCC
inactive: outcome [16] | outcome [1] | outcome [2] | outcome [3] | outcome [4] | outcome [5] | outcome [7] | outcome [8] | outcome [9] | outcome [10] | outcome [11] | outcome [12] | outcome [13] | outcome [14] | outcome [15]

C=CCOC(=O)CCCCCC
inactive: outcome [16] | outcome [1] | outcome [2] | outcome [3] | outcome [5] | outcome [6] | outcome [7] | outcome [8] | outcome [9] | outcome [10] | outcome [11] | outcome [12] | outcome [13] | outcome [14] | outcome [15]

[O]=[Mo](=[O])=[O]
inactive: outcome [1] | outcome [2] | outcome [3] | outcome [4] | outcome [5] | outcome [6] | outcome [7] | outcome [8] | outcome [9] | outcome [10] | outcome [11] | activity, negative = cytotoxicity [12] 11.6% [at 19 µM] | activity change, negative = inhibition [13] 4.36% [at 19 µM] | viability change, negative = cytotoxic [14] -2.83% [at 15.8 µM] | activation [15] -20.6% [at 15.8 µM]

Cc1ccc2c(c1)C(=O)c1ccccc1C2=O
inactive: outcome [16] | outcome [1] | outcome [2] | outcome [17] | outcome [3] | outcome [4] | outcome [5] | outcome [6] | outcome [8] | outcome [9] | outcome [10] | outcome [11] | outcome [12] | outcome [13] | outcome [14] | outcome [15]

Source: PubChem BioAssay (Tox21)
